Experimental data as given in PubChem BioAssay (NCI).
About 83,000 compounds went through this panel and 20% of them were active in at least one assay; those are over-represented in the sample as a whole.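 Interpretation: 100, growth as untreated; towards 0, rising growth inhibition; 0, no net growth; 0 to -100, cell death. Compounds scoring below 10 were considered active.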 Calls of active or inactive are those of the source.

Experiments:
Experiment in all cases: NCI-60 one-dose screen, 48 h (100 = growth as untreated, 0 = no growth, -100 = all killed)
Conditions in all cases: 10 µM unless noted
HCT-15 colon = test system: HCT-15 colon
HT29 colon = test system: HT29 colon
SNB-75 CNS = test system: SNB-75 CNS
SNB-19 CNS = test system: SNB-19 CNS
U251 CNS = test system: U251 CNS
PC-3 prostate = test system: PC-3 prostate
SK-MEL-5 melanoma = test system: SK-MEL-5 melanoma
UACC-62 melanoma = test system: UACC-62 melanoma
LOX IMVI melanoma = test system: LOX IMVI melanoma
SK-MEL-28 melanoma = test system: SK-MEL-28 melanoma

Measured: growth

O=C(O)[C@@H](Cc1ccc2ccccc2c1)NC(=O)n1c2ccccc2c2ccccc21
inactive: HCT-15 colon 21.1% | SNB-75 CNS 20.1% | SNB-19 CNS 25.4% | U251 CNS 14.8% | PC-3 prostate 26.7% | UACC-62 melanoma 18.3% | LOX IMVI melanoma 35.9% | SK-MEL-28 melanoma 63.3%
active: HT29 colon 4.59% | SK-MEL-5 melanoma 3.91%

Cc1nc2c(=O)nc3s/c(=C\c4ccco4)c(=O)n3c2nc1C
inactive: HCT-15 colon 106% | HT29 colon 100% | SNB-75 CNS 85.4% | SNB-19 CNS 96.8% | U251 CNS 93.5% | PC-3 prostate 97.6% | SK-MEL-5 melanoma 104% | UACC-62 melanoma 92.4% | LOX IMVI melanoma 90.2% | SK-MEL-28 melanoma 100%

O=C(N/N=C\c1cccc([N+](=O)[O-])c1)N/N=C/c1cccc([N+](=O)[O-])c1
inactive: HCT-15 colon 109% | HT29 colon 114% | SNB-75 CNS 88.8% | SNB-19 CNS 100% | U251 CNS 97.3% | PC-3 prostate 91.5% | SK-MEL-5 melanoma 95.9% | UACC-62 melanoma 92.5% | LOX IMVI melanoma 103% | SK-MEL-28 melanoma 110%

CS(=O)(=O)c1nnc(-c2ccccc2)s1
inactive: HCT-15 colon 71.4% | HT29 colon 82.2% | SNB-75 CNS 103% | SNB-19 CNS 107% | U251 CNS 106% | PC-3 prostate 96.4% | SK-MEL-5 melanoma 99.4% | UACC-62 melanoma 82.7% | LOX IMVI melanoma 71.2% | SK-MEL-28 melanoma 97.3%

CCOC(=O)/C=C1\S/C(=N\Nc2cc(=O)[nH]c3ccccc23)N(c2ccccc2)C1=O
inactive: HCT-15 colon 98.7% | HT29 colon 113% | SNB-75 CNS 80.1% | SNB-19 CNS 100% | U251 CNS 94.2% | PC-3 prostate 95.4% | SK-MEL-5 melanoma 104% | UACC-62 melanoma 97% | LOX IMVI melanoma 97.2% | SK-MEL-28 melanoma 110%

COc1ccc(/C=C/C(=O)c2ccc(NC(=O)CSc3nc4c([nH]3)c(=O)n(C)c(=O)n4C)cc2)cc1OC
inactive: HCT-15 colon 89% | HT29 colon 103% | SNB-75 CNS 82.3% | SNB-19 CNS 62.5% | U251 CNS 49.6% | PC-3 prostate 94.6% | SK-MEL-5 melanoma 92% | UACC-62 melanoma 81.4% | LOX IMVI melanoma 78.3% | SK-MEL-28 melanoma 95.7%

O=C(Nc1ncc(Cc2cc(C(F)(F)F)ccc2Cl)s1)c1cccs1
inactive: HCT-15 colon 21.9% | HT29 colon 18.6% | SNB-75 CNS 72% | SNB-19 CNS 65% | U251 CNS 42.5% | PC-3 prostate 50.1% | SK-MEL-5 melanoma 37.7% | UACC-62 melanoma 46.1% | LOX IMVI melanoma 58.8% | SK-MEL-28 melanoma 67.5%

CC1(C)CC[C@]2(CO)CC[C@]3(C)[C@H](CC[C@@H]4[C@@]5(C)CCCNC(C)(C)[C@@H]5CC[C@]43C)[C@H]2[C@H]1O
inactive: HCT-15 colon 34.3% | HT29 colon 17.6% | SNB-75 CNS 80.1% | SNB-19 CNS 97.6% | U251 CNS 56.1% | PC-3 prostate 64.7% | SK-MEL-5 melanoma 92.8% | UACC-62 melanoma 95.9% | LOX IMVI melanoma 69.4% | SK-MEL-28 melanoma 93.9%

Cc1c(CN)cc(-c2ccc(Cl)cc2)n1-c1ccccc1
inactive: HCT-15 colon 80.9% | HT29 colon 103% | SNB-75 CNS 78.5% | SNB-19 CNS 84.7% | U251 CNS 79.9% | PC-3 prostate 89.4% | SK-MEL-5 melanoma 82.4% | UACC-62 melanoma 57% | LOX IMVI melanoma 67% | SK-MEL-28 melanoma 114%

CN(C)CCCC1(c2ccc(F)cc2)OCc2cc(-c3cc4ccccc4s3)ccc21 (stereo not given)
inactive: SNB-75 CNS 25.2% | SNB-19 CNS 71.2% | PC-3 prostate 28.8% | SK-MEL-5 melanoma 60.9%
active: HCT-15 colon -49% | HT29 colon -67.1% | U251 CNS -83% | UACC-62 melanoma -62.1% | LOX IMVI melanoma -93.6% | SK-MEL-28 melanoma -87.5%

C=C1C(=O)O[C@H]2[C@H]1CC/C(COC(=O)CSCSCC(=O)OC/C1=C/CC[C@@]3(C)O[C@H]3[C@H]3OC(=O)C(=C)[C@@H]3CC1)=C\CC[C@@]1(C)O[C@@H]21
inactive: SNB-75 CNS 60.4% | SNB-19 CNS 54% | U251 CNS 10.8% | SK-MEL-5 melanoma 66.1% | UACC-62 melanoma 24.2%
active: HCT-15 colon 0.182% | HT29 colon -3.63% | PC-3 prostate 0.538% | LOX IMVI melanoma -48.5% | SK-MEL-28 melanoma -4.58%

C=CCC(CCCC)(C(=O)OCC)C(=O)OCC
inactive: HCT-15 colon 96% | HT29 colon 102% | SNB-75 CNS 77.2% | SNB-19 CNS 99% | U251 CNS 102% | PC-3 prostate 94.8% | SK-MEL-5 melanoma 113% | UACC-62 melanoma 99.6% | LOX IMVI melanoma 99.7% | SK-MEL-28 melanoma 115%

COc1cc(/C=N/Nc2ccc(Br)cc2)cc(OC)c1OC
inactive: HCT-15 colon 18.9% | HT29 colon 29.2% | SNB-75 CNS 87.5% | SNB-19 CNS 91.6% | U251 CNS 65.5% | PC-3 prostate 60.9% | SK-MEL-5 melanoma 85% | UACC-62 melanoma 36.8% | LOX IMVI melanoma 13.5% | SK-MEL-28 melanoma 82.1%

O=S(=O)(Oc1ccc(Br)cc1)c1ccc(Cl)cc1
inactive: HCT-15 colon 97.6% | HT29 colon 99% | SNB-75 CNS 121% | SNB-19 CNS 103% | U251 CNS 106% | PC-3 prostate 91.7% | SK-MEL-5 melanoma 101% | UACC-62 melanoma 98.6% | LOX IMVI melanoma 95.1% | SK-MEL-28 melanoma 103%

COc1ccc2c(c1)c(/C(O)=C1\COC(=O)C1=O)cn2Cc1ccc(F)cc1
inactive: HCT-15 colon 87.8% | HT29 colon 115% | SNB-75 CNS 104% | SNB-19 CNS 100% | U251 CNS 101% | PC-3 prostate 89.7% | SK-MEL-5 melanoma 97.9% | UACC-62 melanoma 88.9% | LOX IMVI melanoma 100% | SK-MEL-28 melanoma 105%

Cc1ncc(C(=O)Nc2ccc(CN3CCN(C)CC3)c(C(F)(F)F)c2)cc1C#Cc1cnc(N)c2ncccc12
active: HT29 colon -13.8% | PC-3 prostate 5.19% | SK-MEL-5 melanoma -59.3% | UACC-62 melanoma 7.13% | LOX IMVI melanoma -3.58% | SK-MEL-28 melanoma -77.4%
inactive: HCT-15 colon 20% | SNB-75 CNS 50.9% | SNB-19 CNS 81% | U251 CNS 45.7%

N#CSc1c[nH]c2cccc(/C=C/C(=O)/C=C(O)/C=C/c3cccc4[nH]cc(SC#N)c34)c12
active: HCT-15 colon -79.1% | HT29 colon -62.7% | SNB-75 CNS -23.1% | SNB-19 CNS -80.6% | U251 CNS -91.9% | PC-3 prostate -53% | SK-MEL-5 melanoma -87.5% | UACC-62 melanoma -65.4% | LOX IMVI melanoma -94.8% | SK-MEL-28 melanoma -68.2%

CCO/C=N/C1=C(C#N)C(c2ccc(F)cc2)c2sc3c(F)cccc3c2O1 (stereo not given)
inactive: HCT-15 colon 26% | HT29 colon 56.8% | SNB-75 CNS 13.4% | SNB-19 CNS 33.2% | U251 CNS 26.6% | PC-3 prostate 47.9% | SK-MEL-5 melanoma 35.5% | UACC-62 melanoma 15.2% | LOX IMVI melanoma 36% | SK-MEL-28 melanoma 60.4%

N[C@H]1CCC[C@@H]1NCCCCN1C(=O)c2cccc3cc([N+](=O)[O-])cc(c23)C1=O
inactive: HCT-15 colon 63.5% | HT29 colon 14.2% | SNB-75 CNS 46.7% | SNB-19 CNS 46.2% | U251 CNS 42.1% | PC-3 prostate 40.7% | SK-MEL-5 melanoma 70.2% | UACC-62 melanoma 72.2% | LOX IMVI melanoma 22.8% | SK-MEL-28 melanoma 93.6%

O=C(/C=C/c1ccc(Oc2ccc(Br)cc2)cc1)c1ccc(Br)cc1
inactive: HCT-15 colon 98.5% | HT29 colon 100% | SNB-75 CNS 90.7% | SNB-19 CNS 97.6% | U251 CNS 95% | PC-3 prostate 100% | SK-MEL-5 melanoma 102% | UACC-62 melanoma 91.4% | LOX IMVI melanoma 96.2% | SK-MEL-28 melanoma 105%

Cc1nn(-c2ccccc2)c(N)c1N=C1NC(=O)/C(=C/c2ccc(Br)cc2)S1
inactive: HCT-15 colon 81.5% | HT29 colon 106% | SNB-75 CNS 85.2% | SNB-19 CNS 73.5% | U251 CNS 77.1% | PC-3 prostate 74% | SK-MEL-5 melanoma 99% | UACC-62 melanoma 77.6% | LOX IMVI melanoma 90.4% | SK-MEL-28 melanoma 94.5%

C=CCOC(=O)C1=C(C)N(CC)C(=O)NC1c1c(Cl)n(C)c2ccccc12 (stereo not given)
inactive: HCT-15 colon 82.5% | HT29 colon 89.8% | SNB-75 CNS 92.3% | SNB-19 CNS 99.9% | U251 CNS 97.9% | PC-3 prostate 87.7% | SK-MEL-5 melanoma 100% | UACC-62 melanoma 82.6% | LOX IMVI melanoma 88.6% | SK-MEL-28 melanoma 104%

COc1cc(-c2nc3c(ncc4ccc(=O)n(-c5ccccc5)c43)s2)cc(OC)c1OC
inactive: HCT-15 colon 78.6% | HT29 colon 84.2% | SNB-75 CNS 56% | SNB-19 CNS 86.1% | U251 CNS 80.3% | PC-3 prostate 56.9% | SK-MEL-5 melanoma 68.5% | UACC-62 melanoma 78.7% | LOX IMVI melanoma 58.4% | SK-MEL-28 melanoma 78.3%

COC(=O)c1c2c(n3ccccc13)C(=O)c1ccccc1C2=O
inactive: HCT-15 colon 51.4% | HT29 colon 55.3% | SNB-75 CNS 113% | SNB-19 CNS 62.5% | U251 CNS 61.6% | PC-3 prostate 47.2% | SK-MEL-5 melanoma 18.1% | UACC-62 melanoma 65.7% | LOX IMVI melanoma 49.3% | SK-MEL-28 melanoma 106%

COc1ccc2c(c1)CCc1[nH]nc(-c3cc(OC)c(OC)c(OC)c3)c1-2
inactive: HCT-15 colon 10.3% | SNB-75 CNS 36.7% | SNB-19 CNS 28.7% | PC-3 prostate 12.6% | UACC-62 melanoma 28.8% | SK-MEL-28 melanoma 58%
active: HT29 colon 0.652% | U251 CNS 5.42% | SK-MEL-5 melanoma -54.2% | LOX IMVI melanoma 5.34%

C=C(C)[C@@H]1CC[C@]2(C)[C@H](CC=C3[C@@H]4CC(C)(C)CC[C@]4(CO)CC[C@]32C)[C@@]1(C)CCCN
inactive: SNB-75 CNS 39.7% | SNB-19 CNS 79.5% | PC-3 prostate 21.3% | SK-MEL-5 melanoma 55.4% | UACC-62 melanoma 98.8%
active: HCT-15 colon -71.6% | HT29 colon -52.8% | U251 CNS -86.8% | LOX IMVI melanoma -97.2% | SK-MEL-28 melanoma -88.4%
